# Assay results taken from PubChem BioAssay.
# Records with an inconclusive call do not appear. Activity calls are given as the source filed them.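 The calls were made as follows, unless noted: active = compound raises insulin release from rat beta cells at 5 mM glucose, no numeric limit stated; inactive = the rest.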
# Experiments:
# [1] = stimulators of insulin release from INS-1E, primary screen, cell-based, 5 mM glucose, NPC library (AID 1117329); conditions: rat INS-1E insulin secretion, at 10 µM, stronger effect = higher value
# [2] = growth inhibition of GSK3B-pretreated HCT116 cells – cell-based, CellTiter-Glo, 0.2 to 20 µM (AID 1117336;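 active = compounds lowering colon cancer cell viability after pretreatment blocking the GSK3B kinase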); conditions: HCT116 viability after GSK3B inhibitor, at 20 µM, stronger effect = higher value
# [3] = inhibition of endothelial tube formation, primary screen, imaging, VEGF stimulated, CD31 staining, tube area, NPC library (AID 1117340;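 active = compound that reduces growth-factor-driven endothelial tube area in a mixed cell culture, no cutoff stated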); conditions: VEGF-stimulated ADSC/ECFC co-culture, at 10 µM, stronger effect = higher value
# [4] = glucagon-like peptide 1 release enhancers, primary assay, NCI-H716 cell line, NPC library (AID 1117341;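 active = compound raises GLP1 secretion from the human gut endocrine cells, with no numeric limit stated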); conditions: NCI-H716 cells, at 10 µM, stronger effect = higher value
# [5] = HCT116 colon cancer cell growth inhibition, primary screen, CellTiter-Glo luminescence, NPC library (AID 1117342;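 active = compounds that lower survival of HCT116 colon cancer cells in the luminescence readout, no numeric limit stated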); conditions: at 20 µM (top of the series)
# [6] = CellTiter-Glo luminescent readout of SW480 viability loss, NPC library primary (AID 1117343;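 active = compounds that lower viability of the colon cancer cells in the luminescence readout, with no numeric limit stated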); conditions: CellTiter-Glo luminescence; at 20 µM (top of the series)
# [7] = decreased DLD-1 cellular survival, CellTiter-Glo luminescent readout, NPC compound collection, primary HTS (AID 1117346;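 active = compounds that lower survival of DLD-1 colon cancer cells in the luminescence readout, no cutoff given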); conditions: DLD-1 viability, CellTiter-Glo luminescence; at 20 µM (top of the series)
# [8] = molecular target: 6-phosphogluconate dehydrogenase, decarboxylating (Homo sapiens) (UniProt P52209); test: 6PGD enzyme inhibitors, primary screen, biochemical, human, recombinant enzyme, NADPH absorbance (AID 1159550;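 active = at least 20% inhibition of 6-phosphogluconate dehydrogenase activity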); conditions: recombinant 6PGD, NADPH absorbance 341 nm; at 10 µM; stronger effect = higher value
# 6-phosphogluconate dehydrogenase, decarboxylating (Homo sapiens), sequence (P52209 whole entry, looked up): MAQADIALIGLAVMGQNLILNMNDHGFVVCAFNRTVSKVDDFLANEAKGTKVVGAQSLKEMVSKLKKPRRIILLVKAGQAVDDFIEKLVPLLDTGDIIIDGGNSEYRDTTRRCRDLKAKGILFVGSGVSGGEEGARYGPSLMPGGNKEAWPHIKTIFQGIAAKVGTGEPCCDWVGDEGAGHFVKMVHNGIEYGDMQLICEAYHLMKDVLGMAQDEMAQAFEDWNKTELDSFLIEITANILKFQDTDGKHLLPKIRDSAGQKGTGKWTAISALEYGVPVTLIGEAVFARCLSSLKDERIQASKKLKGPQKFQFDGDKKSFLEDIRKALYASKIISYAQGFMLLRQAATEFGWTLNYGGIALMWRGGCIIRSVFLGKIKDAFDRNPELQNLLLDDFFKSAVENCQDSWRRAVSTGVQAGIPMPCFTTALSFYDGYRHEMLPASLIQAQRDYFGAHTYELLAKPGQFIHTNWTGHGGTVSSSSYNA
# [9] = differential killing of epithelial or mesenchymal cells, primary screen, imaging, PC-3E GFP, TEM4-18 mCherry, co-culture (AID 1345086;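 active = compounds killing one labelled cell type while sparing the other, by normalised counts and ratio limits, not self-fluorescent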;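 as to all read-outs here: cells exposed to compound for 72 h before imaging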;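 as to red/green cell ratio (normalised): normalised mesenchymal count divided by normalised epithelial count so high means epithelial killing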); conditions: imaging cell counts, at 1 µM; for red/green cell ratio (normalised): actives lie on both sides, counts scaled to control wells, 1 = unselective
# [10] = modulation of C. elegans fzo-1 (AID 1259413; call rule not given here;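 also: fzo-1 mutant C. elegans worms in liquid wells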); conditions: C. elegans fzo-1 modulator screen, mean read-out; stronger effect = higher value
# [11] = growth inhibition of DIPG glioma cells, dose response, cell-based, SU-DIPG-XVII, MIPE5.0, CellTiter-Glo, qHTS (AID 1347060; cut-off not given, nearly all actives have AC50 up to about 26 µM;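 also: cells exposed to compound for 48 hours before viability readout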); conditions: SU-DIPG-XVII viability, CellTiter-Glo ATP luminescence
# [12] = growth inhibition of DIPG glioma cells, dose response, cell-based, SU-DIPG-XIII, MIPE5.0, CellTiter-Glo, qHTS (AID 1347064; cut-off not given, nearly all actives have AC50 up to about 23 µM;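 also: cells exposed to compound for 48 hours before the viability read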); conditions: SU-DIPG-XIII viability, CellTiter-Glo ATP luminescence
# [13] = growth inhibition of DIPG glioma cells, dose response, cell-based, SU-DIPG-XIII, MIPE4.0, CellTiter-Glo, qHTS (AID 1347061; cut-off not given, nearly all actives have AC50 up to about 37 µM;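 also: cells exposed to compound for 48 hours before readout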); conditions: SU-DIPG-XIII viability, CellTiter-Glo ATP luminescence
# [14] = growth inhibition of DIPG glioma cells, dose response, cell-based, JHH-DIPG-1, MIPE4.0, CellTiter-Glo, qHTS (AID 1347062; cut-off not given, nearly all actives have AC50 up to about 27 µM); conditions: JHH-DIPG-1 viability, CellTiter-Glo ATP luminescence
# [15] = growth inhibition of DIPG glioma cells, dose response, cell-based, SU-DIPG-IV, MIPE4.0, CellTiter-Glo, qHTS (AID 1347063; cut-off not given, nearly all actives have AC50 up to about 30 µM;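 also: compound exposure lasted 48 hours before the viability readout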); conditions: SU-DIPG-IV viability, CellTiter-Glo ATP luminescence
# [16] = measured here: epithelial PC-3E GFP cell survival
# [17] = measured here: mesenchymal TEM4-18 mCherry cell survival
SMILES,insulin secretion stimulation [1],viability decrease [2],tube area decrease [3],GLP1 secretion stimulation [4],inhibition of viability [5],viability decrease (inhibition) [6],viability decrease (inhibition) [7],inhibition [8],red/green cell ratio (normalised) [9],"normalised cell number [9, 16]","normalised cell number [9, 17]",mean signal [10],AC50 [11],AC50 [12],outcome [13],outcome [14],outcome [15]
NCCCC(=O)O,-0.7% (inactive),3.2% (inactive),12% (inactive),1.6% (inactive),1.3% (inactive),10.4% (inactive),0.95% (inactive),15.9% (inactive),0.83 (inactive),1.17,0.97,,,,,,
CCN(CC)CCOC(=O)C(Cc1cccc2ccccc12)CC1CCCO1 (stereo not drawn),7.9% (inactive),-120% (inactive),-1.6% (inactive),8.3% (active),26.1% (inactive),37.7% (inactive),2.6% (inactive),-4.35% (inactive),1.07 (inactive),0.99,1.06,,,,,,
CC1(C)S[C@@H]2[C@H](NC(=O)[C@H](N)c3ccccc3)C(=O)N2[C@H]1C(=O)O,-0.2% (inactive),-19% (inactive),16.3% (inactive),1.2% (inactive),-2.8% (inactive),-8.7% (inactive),-9.6% (inactive),9.14% (inactive),0.91 (inactive),1.22,1.12,,,,,,
CC(NCCC(c1ccccc1)c1ccccc1)c1ccccc1 (stereo not drawn),4.5% (inactive),99.5% (active),15.4% (inactive),-2.1% (inactive),99.3% (active),102% (active),89% (active),4.5% (inactive),0.89 (inactive),0.97,0.86,,,,,,
CN1CCN(C2=Nc3ccccc3Oc3ccc(Cl)cc32)CC1,0.1% (inactive),-29.5% (inactive),43.3% (active),1.6% (inactive),30.1% (inactive),107% (active),85% (active),-14% (inactive),0.99 (inactive),1.1,1.09,262 (inactive),,,,,
CCN(CC)CCOc1ccc(/C(=C(\Cl)c2ccccc2)c2ccccc2)cc1,3.6% (inactive),102% (active),110% (active),22.8% (active),102% (active),124% (active),103% (active),-19.7% (inactive),1.05 (inactive),1.43,1.5,199 (inactive),8.33 µM (active),11.8 µM (active),,,
Cc1c(C(=O)O)c(O)cc2c1C(=O)c1c(O)c([C@@H]3O[C@H](CO)[C@@H](O)[C@H](O)[C@H]3O)c(O)c(O)c1C2=O,4.4% (inactive),46.7% (inactive),24.4% (inactive),-1.7% (inactive),35% (inactive),53.2% (active),34.5% (inactive),-2.65% (inactive),,,,,,,,,
C[C@@H]1CC[C@@]2(OC1)O[C@H]1C[C@H]3[C@@H]4CC[C@H]5C[C@@H](O)CC[C@]5(C)[C@H]4CC(=O)[C@]3(C)[C@H]1[C@@H]2C,3.2% (inactive),13.4% (inactive),-13.1% (inactive),-3.1% (inactive),4.27% (inactive),7.5% (inactive),3.7% (inactive),14.9% (inactive),,,,,,,,,
C[C@@H]1C[C@H]2[C@@H]3CCC4=CC(=O)C=C[C@]4(C)[C@@]3(F)[C@@H](O)C[C@]2(C)[C@@]1(O)C(=O)COP(=O)(O)O,-6.4% (inactive),-4.3% (inactive),0.7% (inactive),-2.2% (inactive),2.57% (inactive),24.1% (inactive),-4.8% (inactive),-4.39% (inactive),,,,,,,,,
CN1CCN(CC(=O)N2c3ccccc3C(=O)Nc3cccnc32)CC1,-1.3% (inactive),-6.7% (inactive),7.8% (inactive),-0.5% (inactive),-2.2% (inactive),-14.1% (inactive),5.4% (inactive),7.85% (inactive),0.9 (inactive),1.08,0.97,,,,,,
Cc1ncc([N+](=O)[O-])n1CCO,-1.4% (inactive),55.6% (active),-14.9% (inactive),-0.3% (inactive),18.5% (inactive),75.1% (active),55% (active),-20.7% (inactive),1.23 (inactive),0.93,1.13,239 (inactive),,,inactive,inactive,inactive
NC(N)=Nc1nc(CSCC/C(N)=N/S(N)(=O)=O)cs1,2.8% (inactive),6.7% (inactive),6.4% (inactive),1.4% (inactive),-8.7% (inactive),0.7% (inactive),-10.3% (inactive),5.97% (inactive),,,,276 (inactive),,,,,
C[n+]1ccccc1/C=N/O,2.2% (inactive),15.7% (inactive),-4.4% (inactive),-3.1% (inactive),1.77% (inactive),-3.4% (inactive),0.4% (inactive),-6.73% (inactive),0.85 (inactive),1.37,1.16,252 (inactive),,,,,
CC(C)N=C(N)/N=C(\N)Nc1ccc(Cl)cc1,-3.1% (inactive),14.7% (inactive),1.9% (inactive),5.1% (inactive),13.5% (inactive),67.6% (active),27.1% (inactive),2.42% (inactive),1.08 (inactive),1.11,1.2,,,,,,
Nc1ccc(C(=O)O)c(O)c1,0.1% (inactive),-46.6% (inactive),15.9% (inactive),-6% (inactive),-12.6% (inactive),12.5% (inactive),-27.1% (inactive),6.71% (inactive),0.88 (inactive),1.36,1.19,,,,,,
